# PubChem BioAssay AID720553 (National Center for Advancing Translational Sciences (NCATS), 2013)
# Out of some 340,000 compounds screened, about 3,300 (0.97%) were called active.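 The calls were made as follows: active = maximum activity change below -70%; inconclusive = maximum activity change from -70% to -50%; inactive = maximum activity change above -50%.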 The entries come from a sample that favours actives as a whole.
# Tested on: Potassium voltage-gated channel subfamily H member 2, brain isoform KCNH2 3.1 (human)
# Test: qHTS for Inhibitors of KCHN2 3.1: Mutant qHTS
# Conditions: U2OS KCNH2 3.1, thallium flux FluxOr; active compounds read low
# Text: Many antipsychotic drugs that inhibit the neurotransmitter dopamine also bind to hERG1 channel which might help explain their antipsychotic activity but also produces cardiac side effects. The discovery of the novel KCNH2 3.1 isoform offers a potential new target for the development of antipsychotic drugs without cardiac side effects. This proposal will use a high throughput thallium flux assay developed for KCNH2 to screen compounds that modulate the activity of KCNH2 3.1. The wild type KCNH2 channel will also be screened in parallel to help define the selective modulators of this KCNH2 3.1 potassium channel. The resulting compounds will be validated in electrophysiology experiments. The availability of animal models will allow future testing in vivo for effects on memory and other aspects of animal physiology linked with psychosis. NIH Chemical Genomics Center [NCGC] NIH Molecular Libraries Probe Centers Network [MLPCN] MLPCN Grant: MH096539 Assay Submitter (PI): James Barrow, Johns Hopkins University, Lieber Institute for Brain Development
# U2OS cells were resuspended in cell media containing 10% fetal calf serum (FCS) at a concentration of 2 million cells / mL. The solution was treated with the mutant (3.1) virus at 1.77 x 10^8 / mL and allowed to incubate at room temperature in the dark. After 4 hours of incubation, DMEM + 10% fetal bovine serum (FBS) was added to the cell solution. Three microliter was then dispensed into a 1536 tissue culture treated black assay plates which were incubated overnight at 37 C. Two microliter of loading buffer (HBSS + HEPES + Red40 dye quencher + FluxOr dye) was added and the assay plates were incubated for 45 min at room temperature in the dark. […] A stimulation buffer was added to the plate and the second kinetic read (2 min) was obtained. The rate constant was calculated from the kinetic reads and normalized to the positive and negative DMSO controls.
# % is scaled to controls: 0 for no effect and ±100 for the full control effect.
row,Structure (SMILES),activity change
1,COc1ncnc2c1ncn2CCCNCCN1CCOCC1,7.59% (inactive)
2,CCCNC(=O)C1CC(=O)N(c2ccc(OCc3ccccc3)cc2)C1 (configuration not stated),-2.11% (inactive)
3,CC(C)(C)c1ccc(C(=O)NCc2nnc(SCC(=O)N3CCCc4ccccc43)n2-c2ccccc2)cc1,-6.73% (inactive)
4,O=C1[C@H]2[C@@H](c3ccc(Cl)cc3)N3C(=O)N(c4cccc(F)c4)C(=O)[C@@]3(Cc3ccccc3)[C@H]2C(=O)N1C1CCCCC1,-11.3% (inactive)
5,CC1(C)Cc2cccc(OCC(N)=O)c2O1,-6.48% (inactive)
6,Cc1cccc(N(CC(=O)N2CCCC2)S(C)(=O)=O)c1C,-8.33% (inactive)
7,Cc1ccc(CN(C)Cc2cc(=O)oc3cc(C)c(Cl)cc23)cc1,-12.5% (inactive)
8,Cc1cc(-c2ccc(C)c(S(=O)(=O)Nc3ccc(S(N)(=O)=O)cc3)c2)on1,6.07% (inactive)
9,CC(C)c1cc(C(=O)NC2CCCCCC2)c2ccccc2n1,2.17% (inactive)
10,CC(C)NC(=O)Nc1ccc2c(c1)C(=O)N([C@H](C)CO)C[C@H](C)[C@@H](CN(C)Cc1ccc(C(F)(F)F)cc1)OCCCC[C@@H](C)O2,-29.9% (inactive)
11,CCOC(=O)N1CCN(CCC(=O)Nc2ccccc2)CC1,12.9% (inactive)
12,CCCCC(c1nnnn1CS(=O)(=O)c1ccc(C)cc1)N1CCC(C(N)=O)CC1 (configuration not stated),5.52% (inactive)
13,CCOc1ccc(NC(=O)CN(C)C(=O)c2cccc(S(=O)(=O)N3CCCC3)c2)cc1OCC,0.537% (inactive)
14,C#CCN(C[C@@H]1[C@@H](OC(=O)NC2CC2)[C@@H](OC(=O)NC2CC2)Cn2c(=O)ccc(=O)n21)S(=O)(=O)c1ccc(C)cc1,0.102% (inactive)
15,S=C1SCN(CCN2CCOCC2)CN1Cc1ccccc1,-10.5% (inactive)
16,CC(C)Oc1ccc(/C=N/NC(=O)c2nnn(-c3nonc3N)c2CN(C)C2CCCCC2)cc1,-81.3% (active)
17,CCCCCCC(O)(CCN1CCCCC1)c1ccccc1 (configuration not stated),-21.6% (inactive)
18,COc1ccc(CC(=O)Nc2c(C(N)=O)oc3ccccc23)cc1,-8.15% (inactive)
19,CCOCCCN(C)C1CCN(C(=O)c2oc3ccccc3c2NC(=O)COc2cccc(C)c2)CC1,-107% (active)
20,O=C(CN1CCCCC1)Nc1ccccc1C(=O)NC1CC1,-2.8% (inactive)
21,COc1cccc(N2CC(NS(=O)(=O)c3cccs3)CC2=O)c1 (configuration not stated),-5.41% (inactive)
22,CC1=C(C(=O)N2CCOCC2)CC(CC(=O)NCc2ccco2)C(=O)N1Cc1ccc(F)cc1 (configuration not stated),-24.5% (inactive)

row,Structure (SMILES),activity change
1,COc1ccc(S(=O)(=O)N2CCCCC2)cc1C(=O)NC1CCS(=O)(=O)C1 (configuration not stated),26.3% (inactive)
2,CNC(=O)C[C@H]1C(=O)N(c2ccc(OC)cc2)C[C@@H]1Cc1ccccc1,6.56% (inactive)
3,Cc1cc(=O)c2ccc(NC(=O)c3ccccc3)cc2[nH]1,3.07% (inactive)
4,O=C(NC1CCN(Cc2ccccc2)CC1)c1cc(Br)c(Br)[nH]1,0.925% (inactive)
5,CN(C)/C=C(/C(=O)c1ccccc1Cl)S(C)(=O)=O,-180% (active)
6,O=C(C[C@H]1C[C@H]2c3cc(NS(=O)(=O)c4ccc(F)cc4)ccc3O[C@H]2[C@H](CO)O1)NCc1cc(F)ccc1F,-4.51% (inactive)
7,Cn1c(SCC(=O)Nc2cccc(NC(=O)c3cccs3)c2)nnc1-c1ccncc1,-4.66% (inactive)
8,Cc1ccnc(SC2CC(=O)N(c3ccccc3)C2=O)n1 (configuration not stated),1.28% (inactive)
9,COc1ccc([C@H]2CC(=O)C=C(c3ccc(CO)cc3)C2)cc1,22.6% (inactive)
10,Cc1ccc(-c2nc3ccc(Cl)cn3c2Cc2ccccc2)cc1,-5.74% (inactive)
11,Cc1ccc(NC(=O)c2ccco2)cc1,4.6% (inactive)
12,O=C(COC(=O)Cc1ccc(Cl)cc1Cl)NCc1ccco1,-13.7% (inactive)
13,COc1ccc(CN2CCC(n3nccc3NC(=O)CCCc3ccccc3)CC2)cc1C,-86.2% (active)
14,Nc1cc(C(=O)N2CCN(c3ccccc3Cl)CC2)ccc1N1CC2CC(C1)c1cccc(=O)n1C2 (configuration not stated),6.28% (inactive)
15,Cc1ccccc1NC(=O)Cc1nc(COC(=O)CNC(=O)c2ccc(Cl)cc2Cl)cs1,-9.74% (inactive)
16,CCOC(=O)CSc1nc(N2CCOCC2)c2c(c1C#N)CC(C(C)C)OC2 (configuration not stated),9.26% (inactive)
17,COc1cccc(N2CC(NS(=O)(=O)c3ccc(Cl)cc3)CC2=O)c1 (configuration not stated),25.6% (inactive)
18,C/C=C(\C)C(=O)NCCN1C2=NC[C@H](Cc3ccc(O)cc3)N2C[C@@H]1Cc1ccc(OC)cc1,-104% (active)
19,O=C(NCCN1CCOCC1)/C(=C/c1ccc(F)cc1)NC(=O)c1ccccc1,-9.2% (inactive)
20,CN(Cc1ccccc1)C(=O)CCC1CCN(C(=O)c2ccco2)CC1,-7.93% (inactive)
21,C=CCn1c(SCC(=O)NC)nnc1C12CC3CC(CC(C3)C1)C2,-75% (active)
22,C[C@H](NC(=O)c1nc[nH]c1C(=O)NCC(=O)OC(C)(C)C)c1ccccc1,-20.8% (inactive)

row,Structure (SMILES),activity change
1,O=C(c1ccc(OC2CCN(C/C=C/c3ccc(F)cc3)CC2)cc1)N1CCCCC1,-73.2% (active)
2,Cc1cn([C@H]2C[C@H](O)[C@@H](CNC(=O)[C@H](N)Cc3cccnc3)O2)c(=O)[nH]c1=O,0.448% (inactive)
3,C[C@@H]1CN([C@@H](C)CO)C(=O)CCCn2cc(nn2)CO[C@H]1CN(C)S(=O)(=O)c1ccc(-n2cccn2)cc1,7.17% (inactive)
4,COc1ccc(C(CNC(=O)CSc2ccccc2)N2CCOCC2)cc1 (configuration not stated),1.87% (inactive)
5,Cc1sc2nc(CC(N)=O)[nH]c(=O)c2c1-c1ccccc1,4% (inactive)
6,COC(=O)c1ccc(Cc2ccccc2)o1,10.6% (inactive)
7,CNC(=O)CSc1nnc(CCc2ccccc2)n1-c1ccccc1,-7.79% (inactive)
8,CC(OC(=O)c1ccc(NC(=O)CC#N)cc1)C(=O)Nc1ccc(S(=O)(=O)N2CCCC2)cc1 (configuration not stated),8.99% (inactive)
9,O=C(C(c1ccccc1)c1ccccc1)N1CCN(CC(O)COc2ccccc2)CC1 (configuration not stated),-70.2% (active)
10,CN(C)CCN(C(=O)CN1C(=O)c2ccccc2C1=O)c1nc2cc3c(cc2s1)OCCO3,4.48% (inactive)
11,O=C(NCc1nnnn1-c1ccc(Cl)cc1)c1ccc2c(c1)OCO2,-10.1% (inactive)
12,CNc1nc(Nc2ccc(C)c(Cl)c2)nc(N)c1[N+](=O)[O-],6.15% (inactive)
13,CCc1ccc(NC(=O)CN2CCC(C(=O)c3ccc(OC)cc3)CC2)cc1,-75.5% (active)
14,O=C1CC[C@H](O)CCN1[C@H](CSc1ccc(Br)cc1)Cc1ccccc1,8.81% (inactive)
15,CC1(C)NC(=O)N(CC(=O)Nc2ccc(-c3ccccc3)cc2)C1=O,-11% (inactive)
16,CCOC(=O)N1CCN(Cc2nc3cc(NC(C)=O)ccc3n2C)CC1,8.13% (inactive)
17,Cc1nc2nc[nH]n2c(=O)c1NC(=O)c1cccc(OCC(C)C)c1,-182% (active)
18,Cc1nn(-c2ccccc2)c2c1C(=O)NC(=O)C(C)(C)C2,-21.5% (inactive)
19,Cc1ccc(C)c(NC(=S)NNC(=S)Nc2ccc(C(C)C)cc2)c1,-96.6% (active)
20,CC(C)Oc1ccc(CN2CCC(n3nccc3NC(=O)c3cccnc3)CC2)cc1,-80.6% (active)
21,CSc1ncc(C(=O)Nc2ccc(C)cc2C)c(C)n1,-183% (active)
22,CCc1cc(C(N)=O)c(NC(=O)c2ccc(OC)cc2)s1,3.81% (inactive)

row,Structure (SMILES),activity change
1,COc1cccc(/C=C2\SC(=S)N(CCCC(=O)N3CCOCC3)C2=O)c1,-1.71% (inactive)
2,O=C(COc1ccc2c3c(c(=O)oc2c1)CCCC3)NCC(O)c1ccccc1 (configuration not stated),10.4% (inactive)
3,COc1ccc(NC(=O)CN2C(=O)CSC2=O)cc1,5.91% (inactive)
4,COc1ccc(NC(=O)CN(C)C(=O)c2cc(C)oc2C)cc1,-19.2% (inactive)
5,N#Cc1ccc(C2=CC(=O)C[C@H](c3ccc(Cl)cc3)C2)cc1,-83.2% (active)
6,O=C(CSc1nnc(-c2cccnc2)n1Cc1ccco1)c1ccc(Cl)c(Cl)c1,-12.1% (inactive)
7,O=C(Nc1ccncc1)c1ccccc1[N+](=O)[O-],8.15% (inactive)
8,COc1cccc(NC(=O)CN(C)C(=O)c2cc(Cl)nc3ccccc23)c1,14.5% (inactive)
9,CSc1ccc(NC(=O)N2CC(C)OC(C)C2)cc1 (configuration not stated),8.24% (inactive)
10,O=C(NCCN1CCOCC1)c1cccc(S(=O)(=O)Nc2ccc(F)cc2)c1,-9.37% (inactive)
11,C[C@H]1CCC(=O)N([C@H](CSc2ccccc2)Cc2ccccc2)CC1,2.57% (inactive)
12,CN(C)CCNC(=O)/C(=C/c1cccc([N+](=O)[O-])c1)NC(=O)c1ccccc1,-83.8% (active)
13,O=C(Cc1cccs1)Nc1nnc(SCc2ccc(F)cc2)s1,3.31% (inactive)
14,COc1ccc(SC[C@H](Cc2ccccc2)N2CCN(CCc3ccccc3)CCC2=O)cc1,-105% (active)
15,Cc1ccc(Nc2nc(N)nc(CN3CCN(Cc4ccccc4)CC3)n2)cc1Cl,-99.4% (active)
16,CCCNC(=O)c1ccc(N2CCC3(CC2)CC(c2ccc(Cl)cc2)=NO3)c([N+](=O)[O-])c1,-83.7% (active)
17,CC(=O)c1ccccc1NC(=O)COC(=O)C1COc2ccccc2O1 (configuration not stated),-5.39% (inactive)
18,COc1ccc(NC(=O)CCCOc2ccc(C(C)=O)cc2)cc1S(=O)(=O)N1CCCCC1,6.94% (inactive)
19,O=C1c2cccc3cccc(c23)C(=O)N1CCCCCc1n[nH]c(=S)o1,-159% (active)
20,C[C@H]1CN([C@@H](C)CO)C(=O)CCCn2cc(nn2)CO[C@@H]1CN(C)S(=O)(=O)c1ccccc1C#N,-13.5% (inactive)
21,CCOC(=O)C(=Cc1ccccc1)C(=O)c1ccccc1,-13.1% (inactive)
